± gives the standard deviation of the averaged measurements.
What follows are compounds tested on iBMDM (immortalised mouse bone-marrow-derived macrophages), LPS-stimulated (assay: mitochondrial superoxide (MitoSOX fluorescence) fold increase over unstimulated control; higher = more LPS-induced mitochondrial ROS (less inhibition)). Conditions: inhibitor concentration: 500 nM; LPS: 100 ng/ml; time after LPS: 4 h.
Procedure, shortened: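 Cells were immortalised mouse bone-marrow-derived macrophages, plated in triplicate and switched to phenol-red-free 1% FCS/DMEM for 20 h. Kinase inhibitors (500 nM, 30 min) preceded MitoSox loading (1 μM, 10 min) and LPS addition (100 ng/ml), with 510/580 nm fluorescence read every 60 min for 4 h. Mitochondrial superoxide is reported as averaged fold induction over untreated macrophages.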

Row | Compound | mitochondrial superoxide
1 | Cc1nc(NC(=O)N2CCC[C@H]2C(N)=O)sc1-c1ccnc(C(C)(C)C(F)(F)F)c1 | 1.7 ± 0.057
2 | CCN1CCN(Cc2ccc(-c3cc4c(N[C@H](C)c5ccccc5)ncnc4[nH]3)cc2)CC1 | 1.25 ± 0.081
3 | C=CC(=O)Nc1cccc(Sc2nc(Nc3ccc(N4CCN(C)CC4)cc3)ncc2Cl)c1 | 1.26 ± 0.032
4 | O=C(NOC[C@H](O)CO)c1ccc(F)c(F)c1Nc1ccc(I)cc1F | 1.71 ± 0.083
5 | C=CC(=O)Nc1cccc(Nc2nc(Nc3ccc(Oc4ccnc(C(=O)NC)c4)cc3)ncc2F)c1 | 1.6 ± 0.023
6 | C[C@@H](Oc1cc(-c2cnn(C3CCNCC3)c2)cnc1N)c1c(Cl)ccc(F)c1Cl | 1.64 ± 0.079
7 | FC(F)c1nc2ccccc2n1-c1nc(N2CCOCC2)nc(N2CCOCC2)n1 | 1.8 ± 0.038
8 | O=C1c2ccc(Nc3ccc(F)cc3F)cc2CCc2ccc(OC[C@H](O)CO)cc21 [Skepinone-L] | 1.62 ± 0.049
9 | C[S+]([O-])c1ccc(-c2nc(-c3ccc(F)cc3)c(-c3ccncc3)[nH]2)cc1 (stereo not given) | 1.6 ± 0.18
10 | C[C@H](NC(=O)/C(C#N)=C/c1cccc(Br)n1)c1ccccc1 | 1.5 ± 0.04
11 | COc1ncc(-c2ccc3nccc(-c4ccnnc4)c3c2)cc1NS(=O)(=O)c1ccc(F)cc1F | 1.52 ± 0.077
12 | CCN(CCO)CCCOc1ccc2c(Nc3cc(CC(=O)Nc4cccc(F)c4)[nH]n3)ncnc2c1 [Barasertib (AZD1152-HQPA)] | 1.44 ± 0.13
13 | O=C1Nc2ccc(I)cc2C1=Cc1cc(Br)c(O)c(Br)c1 | 1.09 ± 0.014
14 | CC(C)N(CCC(=O)c1ccc2ccccc2c1)Cc1ccccc1 | 1.69 ± 0.02
15 | CCCCOc1c(C(=O)c2c(F)cc(C)cc2F)c[nH]c2nncc1-2 | 1.37 ± 0.036

— the supplement of paper PMC7393113
